A structure can be active in one record and inactive in another. The source made the active and inactive calls. How the source made its calls: active means hit-call score of the fitted dose curve at least 0.9, where 1 is the maximum; inactive means score below 0.9.
What follows are compounds tested against Transcriptional activator Myb (Homo sapiens) (UniProt P10242) (assay: ATG_Myb_CIS: Attagene CIS-FACTORIAL HepG2 Assay for human Myeloblastosis (Myb) Proto-Oncogene Transcription Factor (AID 2282986)). Conditions: HepG2 Attagene CIS-FACTORIAL Myb reporter transcription; actives raise or lower the signal.
Sequence of Transcriptional activator Myb (Homo sapiens) (P10242 whole entry, looked up): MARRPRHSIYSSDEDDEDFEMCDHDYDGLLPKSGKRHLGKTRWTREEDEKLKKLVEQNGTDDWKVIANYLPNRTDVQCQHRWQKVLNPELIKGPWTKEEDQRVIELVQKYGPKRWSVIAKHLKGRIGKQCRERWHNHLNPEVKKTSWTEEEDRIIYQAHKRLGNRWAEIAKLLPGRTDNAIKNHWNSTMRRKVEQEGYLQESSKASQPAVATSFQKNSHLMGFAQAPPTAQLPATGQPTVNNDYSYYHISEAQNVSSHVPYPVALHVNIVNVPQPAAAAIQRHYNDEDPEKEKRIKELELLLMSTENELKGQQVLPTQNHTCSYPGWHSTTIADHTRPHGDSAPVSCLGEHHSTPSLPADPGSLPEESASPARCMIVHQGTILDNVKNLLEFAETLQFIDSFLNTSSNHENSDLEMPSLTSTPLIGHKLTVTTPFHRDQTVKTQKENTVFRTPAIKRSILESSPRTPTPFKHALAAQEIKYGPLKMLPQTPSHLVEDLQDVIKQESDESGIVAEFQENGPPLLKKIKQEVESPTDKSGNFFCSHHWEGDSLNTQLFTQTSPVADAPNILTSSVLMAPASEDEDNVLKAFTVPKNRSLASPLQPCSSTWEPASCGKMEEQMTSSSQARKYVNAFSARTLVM
Procedure: ATG_CIS is a cell-based, multiplexed-readout assay that uses HepG2, a human liver cell line, with measurements taken at 24 hours after chemical dosing in a 24-well plate.ATG_Myb_CIS is one of 52 assay component(s) measured or calculated from the ATG_CIS assay. It is designed to make measurements of mRNA induction, a form of inducible reporter, as detected with fluorescence intensity signals by Reverse transcription polymerase chain reaction (RT-PCR) and Capillary electrophoresis technology.Data from the assay component ATG_Myb_CIS was analyzed into 1 assay endpoint. This assay endpoint, ATG_Myb_CIS, was analyzed with bidirectional fitting relative to DMSO as the negative control and baseline of activity. Using a type of inducible reporter, measures of mRNA for gain or loss-of-signal activity can be used to understand the reporter gene at the transcription factor-level as they relate to the gene MYB. Furthermore, this assay endpoint can be referred to as a primary readout, because this assay has produced multiple assay endpoints where this one serves a reporter gene function. To generalize the intended target to other relatable targets, this assay endpoint is annotated to the dna binding intended target family, where the subfamily is MYB proteins.
Human liver HepG2 cells are transiently transfected with multiple reporter transcription units (MRTUs) in 6-well plates using FuGene 6 reagent (Roche; 3 ml FuGene/1 mg DNA). The MRTU constructs are regulated by a cis-regulating element (promoter). […] A major difference between the CIS and TRANS system is that in CIS activities of endogenous TFs are measured, whereas the TRANS assay evaluates changes in activities of exogenous, chimeric NR-Gal4 proteins. […] At the end of 24 hour incubation, total RNA was isolated using TriZol reagent (Invitrogen). The isolated RNA is then reverse-transcribed using oligo(dT) primer and Mo-MLV reverse transcriptase (Invitrogen) with DNAse I (Ambion) treatment for 30 min. The one-tenth of the produced cDNA was amplified by PCR using Taq DNA polymerase (Invitrogen) and two reporter sequence-specific primers. The PCR products were fluorescently labeled by primer extension with 6-arboxyfluorescein (6-FAM) 5'-labeled reporter sequence-specific primer (2 min at 95 C, 20 s at 68 C and 10 min at 72 C) and these products were digested with 5U of HpaI (New England Biolabs) for 2h at 37 C. The fragments were purified using Qiaquick PCR columns (Qiagen), analyzed on an ABI 3130xL genetic analyzer (Applied Biosystems) with peak positions identified by using a set of X-rhodamine (ROX)-labeled MapMarker1000 molecular weight standards (BioVentures). The raw capillary electrophoresis data was processed using Attagraph software (Attagene).

SMILES	outcome	AC50
Cc1ccccc1N	inactive	–
C[C@@H](Oc1ccc(Cl)cc1Cl)C(=O)O	inactive	–
CC(=O)C(Cl)C(=O)N(C)C (stereo not given)	inactive	–
CN(C)N=O	inactive	–
[O-][Cl+2]([O-])O	inactive	–
CCC[CH2][Sn]([Cl])([Cl])[Cl]	inactive	–
CCOP(=S)(OCC)Oc1nc(Cl)c(Cl)cc1Cl	inactive	–
C[C@H]1O[C@@H](O[C@H]2[C@@H](O)C[C@H](O[C@H]3[C@@H](O)C[C@H](O[C@H]4CC[C@@]5(C)[C@H](CC[C@@H]6[C@@H]5CC[C@]5(C)[C@@H](C7=CC(=O)OC7)CC[C@]65O)C4)O[C@@H]3C)O[C@@H]2C)C[C@H](O)[C@@H]1O	–	0.0564 µM (active)
CCc1ccccc1C	inactive	–
C[C@]12CC[C@H](O)CC1=CC[C@@H]1[C@@H]2CC[C@]2(C)C(=O)CC[C@@H]12	inactive	–
COc1ccccc1OC	inactive	–
N#CN=C(N)N	inactive	–
Fc1ccc(C2(Cn3cncn3)OC2c2ccccc2Cl)cc1 (stereo not given)	inactive	–
OCc1ccco1	inactive	–
CN(CCCC(=O)c1cccnc1)N=O	inactive	–
O=P(O)(O)CN(CP(=O)(O)O)CP(=O)(O)O	inactive	–
N#Cc1ccccn1	inactive	–
COP(=S)(OC)Oc1cc(Cl)c(Cl)cc1Cl	inactive	–
COC[C@H](C)N(C(=O)CCl)c1c(C)csc1C	inactive	–
ClC(Cl)=C(Cl)C(Cl)=C(Cl)Cl	inactive	–

SMILES	outcome	AC50
CC(C)(C)c1cc(O)ccc1O	inactive	–
COc1ccc(C=O)cc1	inactive	–
Cl/C=C/Cl	inactive	–
Clc1ccc(COC(Cn2ccnc2)c2ccc(Cl)cc2Cl)cc1 (stereo not given)	inactive	–
O=[N+]([O-])c1c(Cl)c(Cl)cc(Cl)c1Cl	inactive	–
CC1(C)Cc2cccc(O)c2O1	inactive	–
Clc1nc(Cl)nc(Cl)n1	inactive	–
Cn1sc(Cl)cc1=O	inactive	–
CCCCCCCCc1ccc(O)cc1	inactive	–
CCOC(=O)/C=C(C)/C=C/C[C@@H](C)CCCC(C)C	–	152 µM (active)
O=[N+]([O-])c1ccc2c3c(cccc13)CC2	inactive	–
CC(C#N)CCC#N (stereo not given)	inactive	–
C[C@H]1CCCC(=O)CCC/C=C/c2cc(O)cc(O)c2C(=O)O1	inactive	–
CCC(=O)c1ccccc1	inactive	–
O=C(Cc1ccccc1)c1ccccc1	inactive	–
O=C(O)C(F)(F)C(F)(F)C(F)(F)C(F)(F)C(F)(F)C(F)(F)C(F)(F)C(F)(F)C(F)(F)C(F)(F)F	inactive	154 µM (active)
c1cc[c]([Hg][c]2ccccc2)cc1	inactive	–
CCSC(C)CC1CC(=O)C(C(CC)=NOC/C=C/Cl)=C(O)C1 (stereo not given)	inactive	–
O=CC=O	inactive	–
